Measurements taken from the supplement of paper PMC13380429.

Test system: Vero E6 infected with SARS-CoV-2
Assay: inhibition of SARS-CoV-2 cytopathic effect; higher = more antiviral protection, active = above 15
Details: 48 h

Measured: inhibition of SARS-CoV-2 cytopathic effect

Oc1cc2c(cc1O)[C@H](Cc1cccc3ccccc13)NCC2
inactive: 1 nM 1.2% | 8.33 nM -0.02% | 100 nM -0.84% | 833.33 nM -0.78% | 10000 nM -2.59%

Cc1cc(S(=O)(=O)O)c2c(C)ccc(C(C)C)cc1-2 [sodium-gualenate]
inactive: 1 nM -10.1% | 8.33 nM -5.96% | 100 nM -9.82% | 833.33 nM -7.07% | 10000 nM -0.7%

C#C[C@]1(O)CC[C@H]2[C@@H]3CCC4=Cc5oncc5C[C@]4(C)[C@H]3CC[C@@]21C [danazol]
inactive: 1 nM 2.48% | 8.33 nM -0.9% | 100 nM 1.74% | 833.33 nM 3.55% | 10000 nM 6.39%

OC[C@H]1O[C@H](O[C@H]2[C@H](O)[C@@H](O)[C@H](O)O[C@@H]2CO)[C@H](O)[C@@H](O)[C@@H]1O [D-(+)-maltose]
inactive: 1 nM -1.05% | 8.33 nM -1.49% | 100 nM -0.09% | 833.33 nM -1.17% | 10000 nM -3.27%

O=C1NC(=O)c2c1c1c3ccccc3[nH]c1c1[nH]c3ccccc3c21 [arcyriaflavin-a]
inactive: 1 nM -5.59% | 8.33 nM -1.16% | 100 nM -3.16% | 833.33 nM -3.59% | 10000 nM -10.1%

CC(C)SC(=N)N [S-isopropylisothiourea]
inactive: 1 nM 1.63% | 8.33 nM 0.91% | 100 nM 3.8% | 833.33 nM 0.88% | 10000 nM 2.04%

Nc1ccc(S(=O)(=O)Nc2ccccn2)cc1 [sulfapyridine]
inactive: 1 nM -1.16% | 8.33 nM 0.08% | 100 nM 0.38% | 833.33 nM -1.04% | 10000 nM -4.35%

O=C1OC(OC(=O)c2cccnc2Nc2cccc(C(F)(F)F)c2)c2ccccc21 (stereo not given) [talniflumate]
inactive: 1 nM 2.12% | 8.33 nM -1.23% | 100 nM -2.09% | 833.33 nM 0.94% | 10000 nM 0.53%

Cn1cc(C[C@@H](N)C(=O)O)c2ccccc21 [indoximod]
inactive: 1 nM -3.51% | 8.33 nM -2.58% | 100 nM -2.33% | 833.33 nM -1.85% | 10000 nM -1.3%

CN(C)c1cc(CNCC(C)(C)C)c(O)c2c1C[C@H]1C[C@H]3[C@H](N(C)C)C(O)=C(C(N)=O)C(=O)[C@@]3(O)C(O)=C1C2=O [omadacycline]
inactive: 1 nM -0.66% | 8.33 nM 0.51% | 100 nM 1.58% | 833.33 nM -0.64% | 10000 nM -1.14%

CCc1nc(N)nc(N)c1-c1ccc(Cl)cc1 [pyrimethamine]
inactive: 1 nM 2.57% | 8.33 nM 3.29% | 100 nM 2.35% | 833.33 nM 1.69% | 10000 nM -1.07%

COc1cc2ncnc(Oc3cccc(NC(=O)Nc4cc(C(C)(C)C(F)(F)F)on4)c3)c2cc1OC
inactive: 1 nM -0.44% | 8.33 nM 0.69% | 100 nM 2.72% | 833.33 nM -0.98% | 10000 nM -6.45%

CNC(C)(C)Cc1ccccc1 [mephentermine]
inactive: 1 nM -6.95% | 8.33 nM -4.1% | 100 nM -6.2% | 833.33 nM -3.76% | 10000 nM 2.65%

Oc1cc(O)c2c(c1)O[C@H](c1ccc(O)c(O)c1)[C@H](O)[C@H]2c1c(O)cc(O)c2c1O[C@H](c1ccc(O)c(O)c1)[C@H](O)C2 [procyanidin-B-2]
inactive: 1 nM 2.26% | 8.33 nM 3.77% | 100 nM 2.22% | 833.33 nM 2.06% | 10000 nM -0.73%

CC(=O)C(=Cc1cc(O)c(O)c([N+](=O)[O-])c1)C(C)=O [nitecapone]
inactive: 1 nM -1.48% | 8.33 nM 2.97% | 100 nM 1.47% | 833.33 nM -1.89% | 10000 nM -6.91%

Cc1c(NC(=O)OC[C@@H]2COCCN2)cn2ncnc(Nc3ccc4c(cnn4Cc4cccc(F)c4)c3)c12
inactive: 1 nM 0.31% | 8.33 nM -2.14% | 100 nM -2.74% | 833.33 nM -8.47% | 10000 nM -10.8%

CC(=O)N[C@@H](CC(C)C)C(=O)O [acetyl-l-leucine]
inactive: 1 nM 1.37% | 8.33 nM -0.18% | 100 nM -0.14% | 833.33 nM -1.79% | 10000 nM -0.49%

Cc1ccc(S(=O)(=O)/C=C/C#N)cc1
active: 10000 nM 18.8%
inactive: 1 nM 0.18% | 8.33 nM -2.24% | 100 nM 0.01% | 833.33 nM 4.59%

N=C(N)c1ccc(OCCCCCOc2ccc(C(=N)N)cc2)cc1 [pentamidine]
inactive: 1 nM -3.18% | 8.33 nM -3.29% | 100 nM -4.34% | 833.33 nM -11.7% | 10000 nM 1.08%

CCCn1c(=O)[nH]c2nc(-c3ccc(S(=O)(=O)N4CCN(c5ccc(Cl)cc5)CC4)cc3)[nH]c2c1=O
inactive: 1 nM -0.12% | 8.33 nM 0.44% | 100 nM -0.16% | 833.33 nM 1.71% | 10000 nM 1.22%

CCN(CC)CCNC(=O)c1cc(Br)c(N)cc1OC [bromopride]
inactive: 1 nM -3.41% | 8.33 nM -1.83% | 100 nM -0.25% | 833.33 nM -3.5% | 10000 nM -1.74%

CN(C)C[C@H](O)Cn1c2ccc(Br)cc2c2cc(Br)ccc21 (racemic) [wiskostatin]
active: 10000 nM 57.3%
inactive: 1 nM -2.04% | 8.33 nM -1.61% | 100 nM 0.88% | 833.33 nM -1.26%

Cc1ccc(-c2ccc(C)cn2)nc1 [abametapir]
inactive: 1 nM -4.6% | 8.33 nM 1.76% | 100 nM -1.42% | 833.33 nM -3.2% | 10000 nM -1.76%

CC1(N)CCN(c2cnc(-c3cccc(Cl)c3Cl)c(N)n2)CC1
inactive: 1 nM -2.86% | 8.33 nM 2.23% | 100 nM 2.58% | 833.33 nM -1.51% | 10000 nM -9.83%

N#C/C(=C\c1ccc(O)c(O)c1)C(=O)NCCCc1ccccc1
inactive: 1 nM -2.32% | 8.33 nM -2.1% | 100 nM -0.73% | 833.33 nM 0.57% | 10000 nM 0.75%

Cc1ncc(CSSCc2cnc(C)c(O)c2CO)c(CO)c1O [pyritinol]
inactive: 1 nM -0.56% | 8.33 nM 1.16% | 100 nM 2.92% | 833.33 nM 1.42% | 10000 nM 0.94%

Cc1ccc(S(=O)(=O)OCC(=O)Nc2ccc(C(=O)O)c(O)c2)cc1 [STAT3-inhibitor-VI]
inactive: 1 nM -0.14% | 8.33 nM -0.23% | 100 nM 0.11% | 833.33 nM -1.76% | 10000 nM 1.39%

CCNC(=O)[C@@H]1CCCN1C(=O)[C@H](CCCNC(=N)N)NC(=O)[C@H](CC(C)C)NC(=O)[C@@H](CC(C)C)NC(=O)[C@H](Cc1ccc(O)cc1)NC(=O)[C@H](CO)NC(=O)[C@H](Cc1c[nH]c2ccccc12)NC(=O)[C@H](Cc1c[nH]cn1)NC(=O)[C@@H]1CCC(=O)N1 [leuprolide]
inactive: 1 nM -3.75% | 8.33 nM 3.77% | 100 nM 3.45% | 833.33 nM 0.4% | 10000 nM -1.48%

C[C@H](C[C@H](N)C(=O)O)C(=O)O
inactive: 1 nM -1.19% | 8.33 nM -0.93% | 100 nM -1.73% | 833.33 nM -0.6% | 10000 nM -0.35%

CCN(C)C(=O)Oc1cccc([C@H](C)N(C)C)c1 [rivastigmine]
inactive: 1 nM -1.4% | 8.33 nM 0.73% | 100 nM 2.11% | 833.33 nM -1.22% | 10000 nM -1.56%

CCCCCCCCCCCCCCCC(=O)OC(CC(=O)[O-])C[N+](C)(C)C (stereo not given) [palmitoylcarnitine]
inactive: 1 nM 0.08% | 8.33 nM 0.65% | 100 nM 0.35% | 833.33 nM -1.19% | 10000 nM -9.18%

CC1CCN(CC[C@H]2CCCN2S(=O)(=O)c2cccc(O)c2)CC1
inactive: 1 nM 1.41% | 8.33 nM 2.24% | 100 nM 2.25% | 833.33 nM 2.79% | 10000 nM 0.64%

CN(C)Cc1ccc(S(=O)(=O)n2ccc(/C=C/C(=O)NO)c2)cc1 [resminostat]
inactive: 1 nM 0.52% | 8.33 nM -2.34% | 100 nM -0.22% | 833.33 nM -9.24% | 10000 nM -24.5%

O=c1[nH]c2ccccc2n1CCCN1CCC(n2c(=O)[nH]c3cc(Cl)ccc32)CC1 [domperidone]
inactive: 1 nM 0.36% | 8.33 nM -0.12% | 100 nM 1.41% | 833.33 nM 2.23% | 10000 nM -3.31%

CCC(CC)O[C@@H]1C=C(C(=O)O)C[C@H](N)[C@H]1NC(C)=O [oseltamivir-carboxylate]
inactive: 1 nM -1.71% | 8.33 nM 0.87% | 100 nM 0.49% | 833.33 nM 1.32% | 10000 nM -0.82%

NC(=O)CN1C=CCC(C(N)=O)=C1 [caricotamide]
inactive: 1 nM 0.48% | 8.33 nM 2.71% | 100 nM 1.14% | 833.33 nM -1.91% | 10000 nM 0.44%

CC[C@H](C)C[C@H](C)CCCCCCCCC(=O)N[C@H]1C[C@@H](O)[C@@H](NCCN)NC(=O)[C@@H]2[C@@H](O)CCN2C(=O)[C@H]([C@H](O)CCN)NC(=O)[C@H]([C@H](O)[C@@H](O)c2ccc(O)cc2)NC(=O)[C@@H]2C[C@@H](O)CN2C(=O)[C@H]([C@@H](C)O)NC1=O [caspofungin]
inactive: 1 nM 0.56% | 8.33 nM 0.765% | 100 nM -1.58% | 833.33 nM 0.425% | 10000 nM 5.37%

NC(=O)c1noc([C@H](CCCC2CCCCC2)CC(=O)NO)n1
inactive: 1 nM 1.44% | 8.33 nM -2.89% | 100 nM 0.07% | 833.33 nM -1.38% | 10000 nM -7.78%
